# Data from PubChem BioAssay AID504660 (National Center for Advancing Translational Sciences (NCATS), 2011).
# “And” between values parts separate entries of the source, which are not always exact repeats. Identical values can stand only once. Among all 360,000 compounds or so, about 3,700 (1%) were called active. Cut-off read from the data, not from the text of the source: active = activation above about 30%; inactive = the rest. For the sample, actives were picked, then their nearest neighbours and some compounds at random. Some structures have more than one record in an assay (separate samples or runs), and their calls can disagree.
# Biological target: D(1A) dopamine receptor (Homo sapiens) (UniProt P21728)
# Test: Allosteric Agonists of the Human D1 Dopamine Receptor: qHTS; note: 0% is about no effect
# Conditions: HEK293 T-REx D1 cells, calcium flux, agonist mode; at 2 µM; stronger effect = higher value
# Outline: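 Agonism was scored from calcium flux recorded over 180 s (1 read/s) after pintool compound addition, following a 10-cycle baseline. Cells were inducible force-coupled HEK293 TREx D1, plated overnight at 30 C and loaded with no-wash calcium dye.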
# Chain of D(1A) dopamine receptor (Homo sapiens) (P21728 whole entry, looked up): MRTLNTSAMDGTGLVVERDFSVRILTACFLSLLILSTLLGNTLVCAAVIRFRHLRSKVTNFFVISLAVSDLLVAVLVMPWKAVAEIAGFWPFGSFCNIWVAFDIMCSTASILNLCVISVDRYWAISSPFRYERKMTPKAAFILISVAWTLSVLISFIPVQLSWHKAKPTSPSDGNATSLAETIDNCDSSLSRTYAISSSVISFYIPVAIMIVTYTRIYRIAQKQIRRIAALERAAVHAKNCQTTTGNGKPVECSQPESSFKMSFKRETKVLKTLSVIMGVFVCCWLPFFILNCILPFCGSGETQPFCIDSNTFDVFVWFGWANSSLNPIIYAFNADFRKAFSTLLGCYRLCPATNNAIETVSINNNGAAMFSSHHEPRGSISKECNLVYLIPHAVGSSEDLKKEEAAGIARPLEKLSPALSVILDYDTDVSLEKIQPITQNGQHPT
row,Structure (SMILES),activation
1,COc1ccc(-c2nc3scc(CCNS(=O)(=O)c4cc(F)ccc4OC)n3n2)cc1OC,-4.62% (inactive)
2,CCOC(=O)c1cc(NC(=O)c2ccc(Cl)cc2)c(=O)oc1-c1ccccc1,3.05% (inactive)
3,COc1ccc(Cl)cc1NC(=O)CSc1nc(=O)[nH]c2c1CCCC2,6.85% (inactive)
4,Cc1cc(OCC(=O)Nc2ncn[nH]2)c(C)c(C)c1Br,1.36% (inactive)
5,Cc1ccc(Cl)cc1NC(=O)CCC(=O)N1CC(C)Sc2ccccc21 (stereo not drawn),0.39% (inactive)
6,O=S(=O)(NC1CC1)c1ccc2c3c(cccc13)CC2,2.42% (inactive)
7,O=C1NC(=O)C2C1C(c1ccc([N+](=O)[O-])cc1)=NN2Cc1ccccc1 (stereo not drawn),44.8% (active)
8,CCOC(=O)C1CCN(Cc2ccc(-c3ccccc3)cc2)CC1,5.56% (inactive)
9,O=C(CCCN1CCc2[nH]c3ccc(F)cc3c2C1)c1ccc(F)cc1,56.3% (active)
10,O=C(CSc1oc(-c2ccco2)nc1S(=O)(=O)c1ccccc1)c1ccc(Cl)cc1,5.58% (inactive)
11,O=C(NC1CC1)C1=C[C@H](c2c[nH]c3ccccc23)C[C@H](OCc2ccc(CO)cc2)O1,7.93% (inactive)
12,CCCC(C)C(=O)Nc1ccc(NC(C)=O)cc1 (stereo not drawn),2.66% (inactive)
13,Cc1ccccc1S(=O)(=O)N1[C@@H](c2cccc(Cl)c2)C(C(=O)O)=CC[C@H]1c1ccc(Cl)cc1,2.18% (inactive)
14,CN(C)CCCn1c(-c2ccc(Cl)cc2)csc1=Nc1ccccc1,39% (active)
15,CC(=O)N1CCc2cc(Br)cc(S(=O)(=O)CCC(=O)NCCc3ccc(Cl)cc3)c21,1.1% (inactive)
16,CC(=O)OC1=C(C(C)=O)N(Cc2ccccc2)S(=O)(=O)c2ccccc21,-0.292% (inactive)
17,CCCn1c(C)cc(/C=C(\C#N)C(=O)OCC(=O)N(C)c2c(N)n(Cc3ccccc3)c(=O)[nH]c2=O)c1C,1.98% (inactive)
18,CCOc1ccccc1C(=O)NC1(C(F)(F)F)C(=O)Nc2c1c(=O)[nH]c(=O)n2-c1ccc(F)cc1 (stereo not drawn),0.807% (inactive)
19,CSc1ncc(Cl)c(C(=O)Nc2ccc(S(=O)(=O)N3CCCC(C)C3)cc2)n1 (stereo not drawn),3.25% (inactive)
20,N#CN1CCC(NS(=O)(=O)c2cccc(F)c2)C1 (stereo not drawn),0.986% (inactive)
21,Cc1nc(C(=O)Nc2ccc(Cl)cc2)sc1C1(C)CC(c2ccccc2)=NO1 (stereo not drawn),6.69% (inactive)
22,O=C(Cc1nc2ccccc2[nH]c1=O)c1ccc(Cl)cc1,69.4% (active)

row,Structure (SMILES),activation
1,CCCN1C(=O)C(Cc2nc3ccccc3c(=O)n2-c2ccccc2)c2cc(C)ccc21 (stereo not drawn),5.26% (inactive) and 5.84% (inactive)
2,COc1ccc(Nc2cc(C(=O)NCCCN(C)c3ccccc3)c3ccccc3n2)c(OC)c1,1.01% (inactive)
3,COc1ccc(-c2c3c(=O)n(C)c(=O)n(C)c3c3c(C)nc4ccccc4n23)cc1,-0.834% (inactive)
4,Cc1c(NC(=S)NCc2ccc(F)cc2)cccc1[N+](=O)[O-],31.7% (active)
5,CC(Oc1ccc(Br)cc1)C(=O)NC1CCCCCC1 (stereo not drawn),1.77% (inactive)
6,CN(C(=O)CSc1nnnn1-c1ccccc1)C1CCCCC1,0.493% (inactive)
7,CN(Cc1ccccc1)CC(O)COc1ccc(CNCc2cc3ccccc3s2)cc1 (stereo not drawn),36.8% (active)
8,CC(O)c1nc2ccccc2n1Cc1ccc([N+](=O)[O-])cc1 (stereo not drawn),0.897% (inactive)
9,Cc1c(-c2nsc(NC(=O)c3cccc(Cl)c3)n2)nnn1-c1ccccc1C(F)(F)F,6.51% (inactive)
10,O=C(CNC(=O)c1ccccc1)OC(C(=O)Nc1cc([N+](=O)[O-])ccc1F)c1ccccc1 (stereo not drawn),1.22% (inactive)
11,Cc1ccc(-c2nc3cccc(C)n3c2Nc2ccc3c(c2)OCCO3)cc1,-0.166% (inactive)
12,COc1cc(NS(=O)(=O)c2cccs2)cc(OC)c1,-0.545% (inactive)
13,CCOC(=O)c1cc(NC(=O)SCC(=O)O)c(C)nc1C,1.84% (inactive)
14,Cc1cc(C)cc(NS(=O)(=O)c2ccc(-c3cc(C)no3)s2)c1,1.79% (inactive)
15,Cc1ccc(Cl)cc1NC(=O)C(C)n1nnc2sc(-c3ccccc3)cc2c1=O (stereo not drawn),-0.45% (inactive)
16,CCCCC(=O)NNC(=S)NC(=O)C(c1ccccc1)c1ccccc1,179% (active)
17,CC(NC(=O)c1cc(-c2ccccc2)on1)c1ccccc1 (stereo not drawn),94.3% (active)
18,CCOC(=O)c1[nH]c(C)c(CCC(=O)NCc2ccccc2C)c1C,-0.942% (inactive)
19,CCn1cc(C(=O)N2CCN(c3cc(Cl)ccc3C)CC2)c(=O)c2cc(S(=O)(=O)N3CCCC3)ccc21,-0.309% (inactive)
20,CCCC12CN3CC(C)(CN(C1)C3c1ccccc1Cl)C2=O (stereo not drawn),-0.996% (inactive)
21,Cc1ccc(Cn2ncc3c4sc(C)cc4n(C)c3c2=O)c(C)c1,3.45% (inactive)
22,COc1ccccc1OCCNCC(O)COc1cccc2[nH]c3ccccc3c12 (stereo not drawn),17.7% (inactive) and 34% (active)

row,Structure (SMILES),activation
1,O=C(NC1CC(=O)N(c2ccccc2)C1)c1ccco1 (stereo not drawn),2.23% (inactive)
2,Cc1cccc(NC(=O)c2cccc(C(=O)Nc3cccc(C)c3C)n2)c1C,2.25% (inactive)
3,COc1ccc(OCCCn2cccc2/C=C2/C(=N)N3OC(C)=CC3=NC2=O)cc1,1.18% (inactive)
4,COc1cc(CN2CCC(n3nccc3NC(=O)CCCc3ccccc3)CC2)ccc1O,0.415% (inactive)
5,COc1ccccc1C(=O)OCc1cc(=O)n2nc(-c3cccs3)sc2n1,0.554% (inactive)
6,Fc1cccc(-n2ncc3c2ncn2nc(-c4ccccc4Cl)nc32)c1,-0.538% (inactive)
7,N#Cc1nc(Nc2cccc(Cl)c2)nc(NC2CCCC2)n1,4.33% (inactive)
8,COc1cc(NC(=O)NCC2CCN(Cc3ccc(C)cc3)CC2)cc(OC)c1OC,2.18% (inactive) and 0.967% (inactive)
9,Cc1ccc(S(=O)(=O)NC(N)=NCCC[C@@H](NC(=O)CNC(=O)c2ccccc2)C(=O)Nc2cc(C(F)(F)F)ccc2Cl)cc1,4.3% (inactive)
10,Cc1ccc(C(=O)CC2(O)C(=O)N(CCc3ccccc3)c3ccc(Br)cc32)cc1 (stereo not drawn),9.1% (inactive)
11,CCCCCCCCCCOC(=O)C[N+](C)(C)CC1CCCCC1O (stereo not drawn),31.1% (active)
12,O=C(NCc1ccc2c(c1)CCN2C(=O)c1ccccc1)c1ccccc1,2.65% (inactive)
13,CCOc1ccccc1CNC(=O)c1cnc2c(-c3ccc(OCC)c(OCC)c3)c(C)nn2c1C,1.83% (inactive)
14,CCc1ccc(-c2nn(-c3ccccc3)cc2CSC(=N)N)cc1,47.5% (active)
15,Cc1cc(NC(=O)c2ccc(-c3ccc(Cl)cc3)o2)cc(-c2nc3ncccc3o2)c1O,-0.471% (inactive)
16,CCN(CC)c1ccc(NC(=O)Cn2nc3c(cc2=O)CCCC3)c(C)c1,-0.284% (inactive)
17,CCOC(=O)NN1C(=O)c2ccccc2NC1c1ccccc1O (stereo not drawn),0.398% (inactive)
18,CC(C)(CCl)C(=O)Nc1ccc(Sc2ccc(F)cc2)cc1,32.5% (active)
19,CC1CCN(S(=O)(=O)c2ccc3c(c2)N(CC(=O)NCc2ccccc2Cl)C(=O)CO3)CC1,-2.16% (inactive)
20,Cc1cc(C)cc(NC(c2nnc(-c3cccc(F)c3)o2)c2ccc(F)cc2Cl)c1 (stereo not drawn),2.35% (inactive)
21,Cc1ccc(CNC(=O)CCNS(=O)(=O)c2ccc3c(c2)oc(=O)n3C)cc1,1.82% (inactive)
22,CN(C)c1ccc(C(=O)NCC(=O)OC(C(=O)Nc2cc(C(F)(F)F)ccc2Cl)c2ccccc2)cc1 (stereo not drawn),1.69% (inactive)

row,Structure (SMILES),activation
1,CCn1cc(CN2CCC(C(=O)Nc3cccc(-c4cccc(Cl)c4)c3)CC2)c(C)n1,17.5% (inactive)
2,CCCCCn1c(=O)[nH]c2cc(C(=O)Nc3cc(C)cc(C)c3)ccc2c1=O,0.484% (inactive)
3,Cc1noc2ncnc(NCc3ccccc3Cl)c12,21.4% (inactive)
4,CO/N=C(/CS(=O)(=O)c1ccc(Br)cc1)c1ccc(OC)cc1,0.348% (inactive)
5,COc1c(C(=O)N2CCCC2)ccc2ccccc12,1.37% (inactive)
6,COc1ccc(-c2ccc(CNCCCN3CCOCC3)o2)cc1Cl,3.69% (inactive)
7,CC(=O)c1ccc(NC(=O)CSc2nnc(NC(=O)Nc3ccccc3)s2)cc1,2.71% (inactive)
8,O=C(NCCc1c[nH]c2ccccc12)c1cc2ccccc2oc1=O,4.67% (inactive)
9,Cc1ccc(OCCNC(=O)CCNS(=O)(=O)c2ccc(Br)cc2)cc1,74% (active)
10,O=C(NCC(c1ccc2c(c1)OCO2)N1CCN(c2ccccc2)CC1)C(=O)Nc1ccccc1F (stereo not drawn),1.27% (inactive)
11,CCCc1nc2c(c(=O)c3ccccc3n2C)c(=O)n1C1CCCCCC1,190% (active)
12,COc1cccc(Cn2c(SCc3ccc(C(=O)N4CCCCC4)cc3)nc3ccncc32)c1,-0.712% (inactive)
13,Oc1ccc(Cl)cc1C1C=C(c2ccc3c(c2)OCO3)NC(c2c(F)cccc2Cl)N1 (stereo not drawn),21.1% (inactive)
14,c1ccc2c(c1)OCC(CNc1ncnc3nc[nH]c13)O2 (stereo not drawn),182% (active)
15,N=c1n(Cc2ccc(Cl)cc2)c2ccccc2n1CC(O)c1ccco1 (stereo not drawn),92.6% (active)
16,Cc1ccc(NC(=O)C(C)c2cccc(C(=O)c3ccccc3)c2)cc1 (stereo not drawn),18.8% (inactive)
17,COc1ccc(C(=O)NC(=O)CSc2nnc(-c3ccco3)n2-c2ccccc2)cc1,1% (inactive)
18,CCN(CC)c1ccc(NC(=O)CN2C(=O)c3cccnc3Oc3ccc(Cl)cc32)c(C)c1,1.12% (inactive)
19,Cc1cc2c(s1)c1cnn(Cc3cc(F)c(Cl)cc3Cl)c(=O)c1n2C,-0.162% (inactive)
20,CCc1ccc(NC(=O)CN2CCC(C(=O)c3ccc(OC)cc3)CC2)cc1,2.75% (inactive)
21,Cc1ccc(C(=O)N2c3ncnn3C3(CCCCC3)[C@@H]3CCCC[C@@H]32)cc1,-0.224% (inactive)
22,COc1ccccc1-c1noc(CSc2nnc(-c3ccccc3)n2-c2ccc(C)c(C)c2)n1,0.886% (inactive)
